Molecules are shown by their SMILES. Active and inactive are the calls of the source. Unless noted, no rule for the calls is given here.

For 10 compounds, z-score and composite z-score results are on record in PubChem BioAssay.

Assay [1] can be described thus: resazurin metabolic signal in HepG2 cells – cell-based, resazurin fluorescence, 24 h, PK04 Diversity Set, profiling panel (AID 1172). As to conditions: HepG2 viability, higher = more signal. (Resazurin is reduced to fluorescent resorufin, in cell work by metabolically active cells.)
Assay [2] in a line: budding yeast growth changes without added modifier – OD600, strain BY4716, 24 h, basal condition, primary screen (AID 1173). Particulars: S. cerevisiae BY4716 growth, OD600, 24 h; higher = more signal, called active from +8 up or from −8 down.
Assay [3] can be described thus: viability profiling in MM1S myeloma cells – cell-based, resazurin fluorescence, basal, 24 h, PK04 Diversity Set, profiling panel (AID 1174).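 Also: MM1S multiple myeloma cell line.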 Particulars: higher = more signal, called active from +8 up or from −8 down.
Assay [4] deals with Dihydroorotate dehydrogenase (quinone), mitochondrial (Plasmodium falciparum (isolate 3D7)) (UniProt Q08210). Nature of the assay: inhibition of P. falciparum DHODH – biochemical, C-terminal His tag, absorbance 600 nm, primary screen (AID 1175).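 Also: recombinant parasite enzyme with a five histidine tag at its C terminus.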 As to conditions: PfDHODH enzyme, DCIP absorbance 600 nm; higher = more signal, called active from +8 up or from −8 down.
Assay [5] can be described thus: inhibition of PAO1 biofilm formation – strain PAO1, LB-PBS medium, absorbance 600 nm, primary screen (AID 1176). Particulars: P. aeruginosa PAO1 growth/biofilm, A600, 12 h; higher = more signal.
Assay [6] in a line: growth modulation of vineyard yeast isolate – strain RM11-1a, OD600, basal, 24 h, primary screen (AID 1177).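 Also: cultures grown under basal conditions with no added stressor.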 Particulars: S. cerevisiae RM11-1a growth, OD600, 24 h; higher = more signal, called active from +8 up or from −8 down.
Assay [7] in a line: growth of efflux-deficient E. coli DRC39 – strain DRC39, OD650, 24 h, E. coli filamentation inducers, primary screen (AID 1178).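 Also: growth measured as culture turbidity by optical density at 650 nm.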 As to conditions: E. coli DRC39 acrAB, higher = more signal, called active from +8 up or from −8 down.
Assay [8] is described as follows: growth of efflux-deficient E. coli DRC39 – strain DRC39, OD650, 48 h, E. coli filamentation inducers, primary screen (AID 1179).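 Also: screen aims at cell division blockers that make cells filament.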 Particulars: E. coli DRC39 delta-acrAB growth, higher = more signal, called active from +8 up or from −8 down.
Assay [9] in a line: viability profiling in RPMI8226 myeloma cells – cell-based, resazurin fluorescence, basal, 24 h, PK04 Diversity Set, profiling panel (AID 1180).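 Also: RPMI8826 multiple myeloma cell line at 5000 cells per well.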 As to conditions: higher = more signal.
The target in assay [10] is E3 ubiquitin-protein ligase XIAP (Homo sapiens) (UniProt P98170). Nature of the assay: small molecules binding XIAP protein – biophysical, small-molecule microarray, fluorescence 635 nm, primary screen (AID 1181).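 Also: score merges 667 nm emission and signal to noise over triplicate slides.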 As to conditions: higher = more signal.
Assay [11] deals with XIP peptide (Xip251-270) binding. The assay is described as follows: XIP fragment 251-270 binding compounds – biochemical, small-molecule microarray, fluorescence 635/667 nm, 0.1 µg/mL protein, primary screen (AID 1182). As to conditions: fluorescent protein binding, 635 nm, higher = more signal, called active from +8 up or from −8 down.
Another assay has as its system XIP peptide (Xip251-270). The assay is described as follows: compounds binding XIP fragment 251-270 – biochemical, small-molecule microarray, fluorescence 635/667 nm, 0.5 µg/mL protein, primary screen (AID 1183). Particulars: fluorescence 635 nm, higher = more signal.
Assay [12] in a line: blood-stage malaria parasite viability loss – strain 3D7, DAPI fluorescence, 100 nL, primary screen (AID 1184).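 Also: parasites grown inside human red blood cells in medium with human serum.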 As to conditions: P. falciparum 3D7 growth, 3 d, higher = more signal.
Assay [13] has as its target Homeobox protein Hox-A13 (Mus musculus) (UniProt Q62424). Nature of the assay: disruptors of Hoxa13 oligonucleotide interaction – biochemical, fluorescence polarization, labeled oligonucleotide, primary screen (AID 1185). As to conditions: Hoxa13:DNA binding, 15 min, higher = more signal, called active from +8 up or from −8 down.
The nature of assay [14]: blockers of DNA damage checkpoint Chk1 activation – imaging, HeLa, hydroxyurea, phospho-Chk1 antibody, percent positive cells, primary screen (AID 1186). As to conditions: hydroxyurea-induced phospho-Chk1 immunofluorescence imaging, higher = more signal.
A short description of assay [15]: blockers of DNA damage checkpoint Chk1 activation – imaging, HeLa, hydroxyurea, phospho-Chk1 nuclear intensity, primary screen (AID 1187). Particulars: hydroxyurea-induced phospho-Chk1 immunofluorescence imaging, higher = more signal.

Chain of E3 ubiquitin-protein ligase XIAP (Homo sapiens) (P98170 whole entry, looked up, the tested form may be a part): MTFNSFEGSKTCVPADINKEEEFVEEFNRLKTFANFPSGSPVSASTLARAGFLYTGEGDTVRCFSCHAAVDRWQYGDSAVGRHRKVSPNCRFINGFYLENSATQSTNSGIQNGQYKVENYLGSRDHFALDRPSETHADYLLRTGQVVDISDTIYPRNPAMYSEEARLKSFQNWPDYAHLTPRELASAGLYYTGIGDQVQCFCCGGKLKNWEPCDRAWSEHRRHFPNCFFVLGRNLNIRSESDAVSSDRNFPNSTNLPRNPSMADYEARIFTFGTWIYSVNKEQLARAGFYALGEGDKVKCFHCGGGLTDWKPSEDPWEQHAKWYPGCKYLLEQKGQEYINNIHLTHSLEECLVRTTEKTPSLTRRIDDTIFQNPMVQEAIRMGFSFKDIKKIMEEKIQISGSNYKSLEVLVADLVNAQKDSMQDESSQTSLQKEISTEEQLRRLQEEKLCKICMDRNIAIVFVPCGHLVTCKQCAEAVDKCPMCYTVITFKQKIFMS
Chain of Dihydroorotate dehydrogenase (quinone), mitochondrial (Plasmodium falciparum (isolate 3D7)) (Q08210 whole entry, looked up): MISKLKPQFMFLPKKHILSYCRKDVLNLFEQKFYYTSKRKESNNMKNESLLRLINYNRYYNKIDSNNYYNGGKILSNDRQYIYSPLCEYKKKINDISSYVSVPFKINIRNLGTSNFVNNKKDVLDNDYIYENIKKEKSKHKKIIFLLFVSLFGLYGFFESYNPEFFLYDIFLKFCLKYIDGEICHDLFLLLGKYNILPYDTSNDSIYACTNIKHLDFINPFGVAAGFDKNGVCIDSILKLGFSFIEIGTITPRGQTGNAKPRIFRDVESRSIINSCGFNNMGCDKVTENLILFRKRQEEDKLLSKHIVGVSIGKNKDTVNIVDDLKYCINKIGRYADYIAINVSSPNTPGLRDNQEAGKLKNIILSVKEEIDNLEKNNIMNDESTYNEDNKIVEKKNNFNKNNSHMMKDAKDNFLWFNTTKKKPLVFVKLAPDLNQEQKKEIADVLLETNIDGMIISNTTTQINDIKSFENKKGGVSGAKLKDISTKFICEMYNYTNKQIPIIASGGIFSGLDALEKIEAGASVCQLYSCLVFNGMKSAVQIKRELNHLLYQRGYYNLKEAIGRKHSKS
Chain of Homeobox protein Hox-A13 (Mus musculus) (Q62424 whole entry, looked up): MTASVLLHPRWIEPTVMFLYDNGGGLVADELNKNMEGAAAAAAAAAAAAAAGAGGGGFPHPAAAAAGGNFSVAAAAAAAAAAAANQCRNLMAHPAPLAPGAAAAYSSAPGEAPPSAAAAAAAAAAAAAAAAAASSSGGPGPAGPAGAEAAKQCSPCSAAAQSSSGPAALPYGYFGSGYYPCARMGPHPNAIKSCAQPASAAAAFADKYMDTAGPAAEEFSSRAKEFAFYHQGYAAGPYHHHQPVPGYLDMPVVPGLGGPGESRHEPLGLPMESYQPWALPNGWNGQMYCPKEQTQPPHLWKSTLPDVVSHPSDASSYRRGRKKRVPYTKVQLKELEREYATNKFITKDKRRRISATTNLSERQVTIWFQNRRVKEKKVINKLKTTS

For `C[C@@H]1NC(=O)[C@@H](Cc2ccccc2)NC(=O)[C@@]23C(=O)N[C@@H](Cc4ccccc4)C2[C@H](C)[C@@]2(C)O[C@H]2C3/C=C/C/C=C\CNC1=O` (stereo not given in full), the z-score in assay [1] was -1.2; in [2] it was 0.318 (inactive); in [3], 0.0992 (inactive); in [5], 0.413 (inactive); in assay [6] it was 0.652 (inactive); in assay [7], -0.811 (inactive). The z-score is -0.863 (inactive) in [8]; 0.329 in assay [9]; -0.132 in [12]; -6.78 (inactive) in assay [13]; -0.115 (inactive) in assay [14]; -0.328 (inactive) in assay [15]. Moreover, the composite z-score was 0.0303 (inactive) in assay [4], -0.0138 in assay [10], -0.274 (inactive) in [11] and 0.711 with XIP peptide (Xip251-270).
For `CC(C)N1C(=O)C[C@@](C(=O)O)(c2ccc([N+](=O)[O-])cc2)[C@H]1c1ccc(CO)cc1`, the z-score was -0.847 in assay [1]; -0.717 (inactive) in assay [2]; 0.305 (inactive) in assay [3]; 0.0309 (inactive) in assay [5]; 0.196 (inactive) in assay [6]; 0.732 (inactive) in assay [7]. Also, the z-score was 0.684 (inactive) in assay [8]; 0.191 in assay [9]; -0.352 in assay [12]; -2.9 (inactive) in assay [13]; -0.198 (inactive) in assay [14]; -0.0057 (inactive) in [15]. For the same compound, the composite z-score in [4] is -1.24 (inactive); in [10], -0.169; in [11], 1.04 (inactive); in the assay with XIP peptide (Xip251-270), 0.916.
As for `O=C1C2C=CC(C(O)c3cccc(O)c3)N(Nc3ccc([N+](=O)[O-])cc3)C2C(=O)N1c1ccccc1` (stereo not given), the z-score is 0.0585 in assay [1]; 0.661 (inactive) in assay [2]; -0.337 (inactive) in [3]; -0.0601 (inactive) in assay [5]; 0.339 (inactive) in [6]; -0.478 (inactive) in assay [7]. In addition, the z-score was -0.156 (inactive) in assay [8]; -0.55 in assay [9]; 1.25 in [12]; -3.9 (inactive) in assay [13]; 0.181 (inactive) in [14]; -0.322 (inactive) in [15]. For the same compound, the composite z-score was 0.861 (inactive) in assay [4], 0.0927 in assay [10], -0.232 (inactive) in [11] and 0.342 in the assay on XIP peptide (Xip251-270).
Consider `COCCOC(=O)N1C(=O)[C@@]2(c3cc(C#CC4=CCCCC4)ccc31)[C@H](C(=O)Nc1nc3ccccc3s1)[C@H]1C(=O)O[C@H](c3ccccc3)[C@H](c3ccccc3)N1[C@@H]2c1ccc(O)cc1`, for which the z-score in [1] is -0.263; in assay [2], -0.344 (inactive); in assay [3], -0.679 (inactive); in assay [5] it was 0.766 (inactive); in assay [6], -0.145 (inactive); in assay [7], -0.469 (inactive). Also, the z-score in assay [8] is -0.765 (inactive); in assay [9], -0.527; in assay [12], -0.259; in [13], -0.148 (inactive); in assay [14], -0.0232 (inactive); in assay [15], -0.0288 (inactive). Further, the composite z-score was 0.347 (inactive) in assay [4], -0.138 in assay [10], -0.0082 (inactive) in assay [11] and 0.751 in the assay on XIP peptide (Xip251-270).
As for `CC(C)c1ccc(NN2C(C(O)c3ccc(C#N)cc3)C=CC3C(=O)N(c4ccccc4)C(=O)C32)cc1` (stereo not given), the z-score in assay [1] was -2; in [2] it was -1.67 (inactive); in assay [3], -1.26 (inactive); in assay [5], 1.94 (inactive); in assay [6], 1.15 (inactive); in assay [7], -0.526 (inactive). For the same compound, the z-score is -0.926 (inactive) in [8]; -1.48 in [9]; 0.109 in assay [12]; -2.79 (inactive) in assay [13]; 0.879 (inactive) in assay [14]; 0.815 (inactive) in [15]. Moreover, the composite z-score in assay [4] was -0.0438 (inactive); in assay [10], -0.152; in [11], 0.105 (inactive); in the assay on XIP peptide (Xip251-270), 0.752.
For the compound `N[C@@H](Cc1ccccc1)C(=O)NCc1cn(Cc2ccccc2)nn1`, the z-score in [1] was 0.68; in assay [2], -1.38 (inactive); in assay [3], 0.323 (inactive); in [5], -0.452 (inactive); in assay [6], -0.0114 (inactive); in assay [7], 1.35 (inactive). In addition, the z-score in assay [8] was 0.614 (inactive); in assay [9] it was 0.449; in assay [12], -0.581; in [13] it was -0.368 (inactive); in [14], -0.167 (inactive); in assay [15] it was 0.0852 (inactive). In addition, the composite z-score was -0.777 (inactive) in assay [4], -0.227 in assay [10], -0.221 (inactive) in assay [11] and -0.984 with XIP peptide (Xip251-270).
As for `COC(=O)C1(CC(C)C)C=C2C(=C(c3ccccc3)C(=O)C2C)CN1` (stereo not given), the z-score was -1.21 in [1]; 0.397 (inactive) in assay [2]; -2.14 (inactive) in assay [3]; 0.647 (inactive) in assay [5]; 0.168 (inactive) in assay [6]; -0.33 (inactive) in [7]. Moreover, the z-score in [8] is 0.208 (inactive); in [9], -1.27; in [12], -0.104; in [13], -7.47 (inactive); in [14], -0.563 (inactive); in assay [15], -1.13 (inactive). Besides, the composite z-score in assay [4] was -1.58 (inactive); in assay [10], -0.0133; in [11] it was -0.213 (inactive); in the assay on XIP peptide (Xip251-270), 0.758.
On to `O=c1cccc(-c2ccc([N+](=O)[O-])cc2)o1`, for which the z-score was 0.269 in assay [1]; -0.589 (inactive) in assay [2]; 0.697 (inactive) in assay [3]; 0.201 (inactive) in [5]; -0.376 (inactive) in [6]; -0.0154 (inactive) in assay [7]. Moreover, the z-score in assay [8] is 1.34 (inactive); in assay [9], -0.425; in [12], -0.799; in [13] it was -0.755 (inactive); in assay [14] it was -0.419 (inactive); in assay [15], -0.202 (inactive). For the same compound, the composite z-score is -0.371 (inactive) in [4], 0.515 in assay [10], 0.164 (inactive) in [11] and -0.163 in the assay with XIP peptide (Xip251-270).
In the case of `O=C1[C@H]2C=C(I)[C@H](C[C@@H]2OCCOCCO)[C@@]12CO2`, the z-score was 0.0263 in assay [1]; -0.28 (inactive) in assay [2]; -0.448 (inactive) in assay [3]; 0.224 (inactive) in assay [5]; -0.145 (inactive) in assay [6]; -0.331 (inactive) in assay [7]. Further, the z-score in assay [8] was -0.175 (inactive); in [9], -0.244; in assay [12], 0.79; in assay [13], 0.122 (inactive); in [14] it was 0.363 (inactive); in [15] it was 0.401 (inactive). Further, the composite z-score in [4] is 0.0832 (inactive); in assay [10], -0.304; in assay [11], 0.0014 (inactive); in the assay on XIP peptide (Xip251-270) it was -0.0714.
For the compound `CN(C)CCCCCCNC(=O)[C@@H]1C[C@@H]2C(=O)N3CCC[C@H]3C(=O)N2[C@@H]1c1cccc(OCCO)c1`, the z-score in assay [1] is -2.4; in [2] it was 0.451 (inactive); in assay [3], -0.727 (inactive); in assay [5], -0.267 (inactive); in assay [6], 0.363 (inactive); in assay [7], 0.0047 (inactive). Further, the z-score was -0.391 (inactive) in assay [8]; -0.946 in assay [9]; 0.517 in [12]; -2.94 (inactive) in [13]; 0.0537 (inactive) in [14]; -0.055 (inactive) in [15]. For the same compound, the composite z-score in assay [4] is -0.595 (inactive); in [10] it was -0.0062; in assay [11], 2.52 (inactive); in the assay with XIP peptide (Xip251-270), 0.872.
